Assay results reported in paper PMC7862700, “An all-to-all approach to the identification of sequence-specific readers for epigenetic DNA modifications on cytosine”.

Tests used:
Assay in all cases: DAPPL (digital affinity profiling via proximity ligation, sequencing); 10 mM Tris-HCl pH 7.5, 50 mM NaCl, 1 mM DTT, 4% glycerol, room temperature, 30 min; GST-TFs on glutathione beads, 16-mer random dsDNA library, 0.1% formaldehyde crosslink after washing; high values mean tight binding
[1] = target: T1, FEV (Homo sapiens, UniProt Q99581 1-238); settings: protein: recombinant; tags: N-terminal GST; dsDNA, one strand shown
T1 sequence: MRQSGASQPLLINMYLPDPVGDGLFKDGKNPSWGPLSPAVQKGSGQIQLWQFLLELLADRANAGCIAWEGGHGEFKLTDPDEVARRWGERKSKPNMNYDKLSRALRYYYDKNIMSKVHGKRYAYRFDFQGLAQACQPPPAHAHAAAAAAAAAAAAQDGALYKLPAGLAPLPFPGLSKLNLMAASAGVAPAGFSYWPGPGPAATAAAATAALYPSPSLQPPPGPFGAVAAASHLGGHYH
Procedure, shortened: (§1)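 Beads coated with glutathione captured GST-fused human transcription factors that had been expressed in yeast, and the factors were then given DNA barcodes and pooled with a tag-only sample. The pools were incubated with 200 nmole of a random double-stranded 16-mer DNA library in Tris/NaCl/DTT/glycerol buffer for 30 min at room temperature, washed, crosslinked with 0.1% formaldehyde and proximity-ligated with BsaI/T4 ligase at 37 °C for 1 h. PCR amplification and Illumina NextSeq500 sequencing came last. Binding signal is each hexamer's read frequency for a factor divided by its frequency for the tag-only sample.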

[2] = target: ETV5 (Homo sapiens, UniProt P41161 1-510); settings: protein: recombinant; tags: N-terminal GST; dsDNA, one strand shown
Procedure, shortened: as §1

[3] = target: HSF1 (Homo sapiens, UniProt Q00613 1-529); settings: protein: recombinant; tags: N-terminal GST; chain copies: 3; dsDNA, one strand shown
Procedure, shortened: as §1

[4] = target: T2, SPIC (Homo sapiens, UniProt Q8N5J4 1-248); settings: protein: recombinant; tags: N-terminal GST; dsDNA, one strand shown
T2 sequence: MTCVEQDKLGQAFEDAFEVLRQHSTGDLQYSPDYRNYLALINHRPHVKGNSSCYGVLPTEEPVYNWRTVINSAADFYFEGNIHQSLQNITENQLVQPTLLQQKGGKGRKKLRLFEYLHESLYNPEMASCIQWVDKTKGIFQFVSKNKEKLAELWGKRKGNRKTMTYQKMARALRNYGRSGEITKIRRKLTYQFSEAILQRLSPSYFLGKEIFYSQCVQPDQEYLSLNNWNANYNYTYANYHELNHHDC
Procedure, shortened: as §1

[5] = target: ELF4 (Homo sapiens, UniProt Q99607 1-663); settings: protein: recombinant; tags: N-terminal GST; dsDNA, one strand shown
Procedure, shortened: as §1

[6] = target: T3, ELK4 (Homo sapiens, UniProt P28324-2 1-405); settings: protein: recombinant; tags: N-terminal GST; dsDNA, one strand shown
T3 sequence: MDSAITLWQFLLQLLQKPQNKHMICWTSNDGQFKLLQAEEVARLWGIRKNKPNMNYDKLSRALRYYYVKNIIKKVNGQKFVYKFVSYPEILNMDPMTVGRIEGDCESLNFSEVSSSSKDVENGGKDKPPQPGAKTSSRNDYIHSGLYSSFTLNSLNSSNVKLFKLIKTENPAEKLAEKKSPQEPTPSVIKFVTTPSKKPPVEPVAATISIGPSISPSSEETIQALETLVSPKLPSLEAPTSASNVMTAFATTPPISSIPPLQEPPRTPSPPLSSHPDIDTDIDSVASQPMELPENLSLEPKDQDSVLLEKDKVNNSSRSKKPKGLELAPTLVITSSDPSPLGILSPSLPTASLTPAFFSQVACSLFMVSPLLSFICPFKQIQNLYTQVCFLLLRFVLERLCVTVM
Procedure, shortened: as §1

[7] = target: T4, ETV2 (Homo sapiens, UniProt O00321 1-342); settings: protein: recombinant; tags: N-terminal GST; dsDNA, one strand shown
T4 sequence: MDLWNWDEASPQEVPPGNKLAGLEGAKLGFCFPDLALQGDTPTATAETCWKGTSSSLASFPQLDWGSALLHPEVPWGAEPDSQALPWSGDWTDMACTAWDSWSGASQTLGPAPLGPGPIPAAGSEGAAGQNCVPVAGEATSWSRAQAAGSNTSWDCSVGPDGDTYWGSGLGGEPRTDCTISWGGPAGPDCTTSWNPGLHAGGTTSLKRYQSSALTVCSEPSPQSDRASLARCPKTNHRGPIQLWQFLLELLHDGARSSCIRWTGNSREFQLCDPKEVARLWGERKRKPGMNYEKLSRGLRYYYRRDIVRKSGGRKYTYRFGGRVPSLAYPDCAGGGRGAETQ
Procedure, shortened: as §1

[8] = target: T5, ELF3 (Homo sapiens, UniProt P78545 1-371); settings: protein: recombinant; tags: N-terminal GST; dsDNA, one strand shown
T5 sequence: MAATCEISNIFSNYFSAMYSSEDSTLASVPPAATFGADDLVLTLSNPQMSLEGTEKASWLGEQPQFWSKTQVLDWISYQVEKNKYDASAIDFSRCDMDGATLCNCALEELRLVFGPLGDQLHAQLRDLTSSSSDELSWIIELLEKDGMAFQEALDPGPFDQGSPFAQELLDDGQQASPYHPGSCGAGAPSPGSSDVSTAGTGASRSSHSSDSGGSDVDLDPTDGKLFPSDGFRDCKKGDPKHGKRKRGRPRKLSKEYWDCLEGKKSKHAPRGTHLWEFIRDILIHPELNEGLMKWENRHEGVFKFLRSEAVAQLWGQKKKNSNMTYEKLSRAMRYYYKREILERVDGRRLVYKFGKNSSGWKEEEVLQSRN
Procedure, shortened: as §1

[9] = target: CRX (Homo sapiens, UniProt O43186 1-299); settings: protein: recombinant; tags: N-terminal GST; dsDNA, one strand shown
Procedure, shortened: as §1

[10] = target: ETV1 (Homo sapiens, UniProt P50549 1-477); settings: protein: recombinant; tags: N-terminal GST; dsDNA, one strand shown
Procedure, shortened: as §1

[11] = target: T6, ERF (Homo sapiens, UniProt P50548 1-548); settings: protein: recombinant; tags: N-terminal GST; dsDNA, one strand shown
T6 sequence: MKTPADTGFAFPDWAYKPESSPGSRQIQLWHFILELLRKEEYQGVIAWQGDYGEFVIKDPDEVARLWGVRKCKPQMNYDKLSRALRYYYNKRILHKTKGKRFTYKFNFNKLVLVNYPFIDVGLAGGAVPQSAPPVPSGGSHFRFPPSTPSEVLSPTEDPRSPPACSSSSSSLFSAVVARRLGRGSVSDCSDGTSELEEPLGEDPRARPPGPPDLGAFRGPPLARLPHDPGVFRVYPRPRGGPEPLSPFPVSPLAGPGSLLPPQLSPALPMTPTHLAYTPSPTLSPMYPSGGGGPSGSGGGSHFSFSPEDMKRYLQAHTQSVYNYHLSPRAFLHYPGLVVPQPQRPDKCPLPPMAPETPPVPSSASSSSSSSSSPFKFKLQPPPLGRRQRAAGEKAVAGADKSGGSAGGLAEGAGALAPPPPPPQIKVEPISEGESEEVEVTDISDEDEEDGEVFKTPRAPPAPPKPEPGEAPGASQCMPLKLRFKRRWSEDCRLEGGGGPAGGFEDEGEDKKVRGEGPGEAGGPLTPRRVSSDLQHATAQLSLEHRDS
Procedure, shortened: as §1

[12] = target: T7, ETV3L (Homo sapiens, UniProt Q6ZN32 1-361); settings: protein: recombinant; tags: N-terminal GST; dsDNA, one strand shown
T7 sequence: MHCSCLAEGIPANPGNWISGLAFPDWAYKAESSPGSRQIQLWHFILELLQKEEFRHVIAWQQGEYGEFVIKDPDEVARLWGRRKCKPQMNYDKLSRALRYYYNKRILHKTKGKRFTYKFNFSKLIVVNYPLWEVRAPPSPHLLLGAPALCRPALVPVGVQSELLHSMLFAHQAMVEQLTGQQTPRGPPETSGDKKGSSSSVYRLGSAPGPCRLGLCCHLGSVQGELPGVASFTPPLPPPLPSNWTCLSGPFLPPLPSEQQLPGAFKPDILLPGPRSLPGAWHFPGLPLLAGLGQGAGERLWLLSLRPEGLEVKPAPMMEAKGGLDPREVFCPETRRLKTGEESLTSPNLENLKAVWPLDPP
Procedure, shortened: as §1

[13] = target: T8, ETS2 (Homo sapiens, UniProt P15036 1-469); settings: protein: recombinant; tags: N-terminal GST; dsDNA, one strand shown
T8 sequence: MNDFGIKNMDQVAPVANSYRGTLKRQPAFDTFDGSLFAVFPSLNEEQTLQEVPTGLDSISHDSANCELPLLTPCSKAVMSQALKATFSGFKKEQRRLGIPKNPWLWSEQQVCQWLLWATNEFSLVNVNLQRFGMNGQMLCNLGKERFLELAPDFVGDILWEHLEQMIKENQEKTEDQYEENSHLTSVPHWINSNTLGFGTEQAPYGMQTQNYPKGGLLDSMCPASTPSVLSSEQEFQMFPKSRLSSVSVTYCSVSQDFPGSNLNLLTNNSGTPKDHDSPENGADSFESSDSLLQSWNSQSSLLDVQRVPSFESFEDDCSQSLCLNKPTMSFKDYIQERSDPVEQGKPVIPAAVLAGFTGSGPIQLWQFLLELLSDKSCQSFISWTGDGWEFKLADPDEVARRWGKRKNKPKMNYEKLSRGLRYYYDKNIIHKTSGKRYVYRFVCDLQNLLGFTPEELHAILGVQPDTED
Procedure, shortened: as §1

[14] = target: T9, SPDEF (Homo sapiens, UniProt O95238 1-335); settings: protein: recombinant; tags: N-terminal GST; dsDNA, one strand shown
T9 sequence: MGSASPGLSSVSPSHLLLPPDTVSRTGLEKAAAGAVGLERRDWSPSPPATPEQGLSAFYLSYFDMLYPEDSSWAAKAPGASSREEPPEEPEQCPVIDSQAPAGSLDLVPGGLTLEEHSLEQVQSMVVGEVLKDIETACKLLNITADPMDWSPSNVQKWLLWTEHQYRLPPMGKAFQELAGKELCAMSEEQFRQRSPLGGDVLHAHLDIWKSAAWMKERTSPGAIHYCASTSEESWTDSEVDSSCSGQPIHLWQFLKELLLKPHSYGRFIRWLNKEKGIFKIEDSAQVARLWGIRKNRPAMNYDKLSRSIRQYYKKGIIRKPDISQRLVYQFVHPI
Procedure, shortened: as §1

[15] = target: T10, ETV7 (Homo sapiens, UniProt Q9Y603 1-341); settings: protein: recombinant; tags: N-terminal GST; dsDNA, one strand shown
T10 sequence: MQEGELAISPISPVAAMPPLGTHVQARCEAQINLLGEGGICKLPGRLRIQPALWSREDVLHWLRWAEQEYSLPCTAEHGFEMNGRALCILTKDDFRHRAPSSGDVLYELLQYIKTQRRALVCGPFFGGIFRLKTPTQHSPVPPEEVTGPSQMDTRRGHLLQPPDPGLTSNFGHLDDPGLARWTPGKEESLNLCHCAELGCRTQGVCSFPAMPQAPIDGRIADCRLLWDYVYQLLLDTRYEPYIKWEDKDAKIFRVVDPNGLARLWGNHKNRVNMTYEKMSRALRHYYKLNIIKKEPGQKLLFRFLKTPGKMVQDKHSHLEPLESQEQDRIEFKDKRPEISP
Procedure, shortened: as §1

[16] = target: T11, ELF5 (Homo sapiens, UniProt Q9UKW6-2 1-255); settings: protein: recombinant; tags: N-terminal GST; dsDNA, one strand shown
T11 sequence: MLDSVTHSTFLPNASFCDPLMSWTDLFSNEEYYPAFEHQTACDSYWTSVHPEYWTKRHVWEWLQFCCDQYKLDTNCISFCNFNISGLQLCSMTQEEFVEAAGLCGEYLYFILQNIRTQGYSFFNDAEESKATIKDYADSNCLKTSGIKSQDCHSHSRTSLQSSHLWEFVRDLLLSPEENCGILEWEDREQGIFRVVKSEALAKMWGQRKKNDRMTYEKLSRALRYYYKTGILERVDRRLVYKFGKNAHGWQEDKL
Procedure, shortened: as §1

[17] = target: T12, ETV3 (Homo sapiens, UniProt P41162-2 1-143); settings: protein: recombinant; tags: N-terminal GST; dsDNA, one strand shown
T12 sequence: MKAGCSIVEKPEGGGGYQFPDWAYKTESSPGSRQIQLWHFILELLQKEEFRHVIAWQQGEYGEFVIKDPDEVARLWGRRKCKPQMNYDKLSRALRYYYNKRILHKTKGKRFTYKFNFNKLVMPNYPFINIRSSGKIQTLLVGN
Procedure, shortened: as §1

[18] = target: ETV6 (Homo sapiens, UniProt P41212 1-452); settings: protein: recombinant; tags: N-terminal GST; dsDNA, one strand shown
Procedure, shortened: as §1

ETV1, sequence (P50549 whole entry): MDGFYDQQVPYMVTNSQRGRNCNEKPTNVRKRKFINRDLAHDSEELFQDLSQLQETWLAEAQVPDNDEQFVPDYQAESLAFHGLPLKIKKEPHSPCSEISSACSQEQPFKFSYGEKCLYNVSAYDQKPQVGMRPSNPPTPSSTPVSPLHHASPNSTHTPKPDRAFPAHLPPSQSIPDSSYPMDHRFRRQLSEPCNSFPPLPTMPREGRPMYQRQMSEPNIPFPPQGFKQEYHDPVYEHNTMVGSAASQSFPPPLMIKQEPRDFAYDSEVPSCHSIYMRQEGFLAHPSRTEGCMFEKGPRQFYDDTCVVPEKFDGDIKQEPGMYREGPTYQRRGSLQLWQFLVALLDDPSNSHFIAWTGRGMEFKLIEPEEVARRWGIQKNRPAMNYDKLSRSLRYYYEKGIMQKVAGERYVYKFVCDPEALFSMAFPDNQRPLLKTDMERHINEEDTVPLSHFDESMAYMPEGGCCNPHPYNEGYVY
CRX, sequence (O43186 whole entry): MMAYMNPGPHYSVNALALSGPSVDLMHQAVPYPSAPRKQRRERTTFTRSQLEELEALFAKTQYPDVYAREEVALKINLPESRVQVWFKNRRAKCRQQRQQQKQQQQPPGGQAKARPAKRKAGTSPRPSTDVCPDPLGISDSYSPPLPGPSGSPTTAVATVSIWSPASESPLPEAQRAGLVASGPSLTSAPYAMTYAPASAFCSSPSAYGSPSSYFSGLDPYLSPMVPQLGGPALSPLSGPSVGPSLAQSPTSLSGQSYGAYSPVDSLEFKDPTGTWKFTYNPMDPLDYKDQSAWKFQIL
HSF1, sequence (Q00613 whole entry): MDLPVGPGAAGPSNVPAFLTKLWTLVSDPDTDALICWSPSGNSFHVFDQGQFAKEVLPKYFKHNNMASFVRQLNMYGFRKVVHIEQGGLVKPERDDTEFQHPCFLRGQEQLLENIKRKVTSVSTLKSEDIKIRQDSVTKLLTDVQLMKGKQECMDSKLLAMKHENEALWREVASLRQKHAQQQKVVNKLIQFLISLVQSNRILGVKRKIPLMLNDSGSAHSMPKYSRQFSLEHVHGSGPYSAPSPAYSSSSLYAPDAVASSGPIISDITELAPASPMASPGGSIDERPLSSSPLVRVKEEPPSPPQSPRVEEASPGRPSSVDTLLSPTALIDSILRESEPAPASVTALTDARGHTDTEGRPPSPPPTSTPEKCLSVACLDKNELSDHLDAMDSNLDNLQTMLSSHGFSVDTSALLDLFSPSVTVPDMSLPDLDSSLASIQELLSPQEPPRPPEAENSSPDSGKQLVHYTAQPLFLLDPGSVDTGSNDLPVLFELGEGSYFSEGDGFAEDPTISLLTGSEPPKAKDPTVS
ETV5, sequence (P41161 whole entry): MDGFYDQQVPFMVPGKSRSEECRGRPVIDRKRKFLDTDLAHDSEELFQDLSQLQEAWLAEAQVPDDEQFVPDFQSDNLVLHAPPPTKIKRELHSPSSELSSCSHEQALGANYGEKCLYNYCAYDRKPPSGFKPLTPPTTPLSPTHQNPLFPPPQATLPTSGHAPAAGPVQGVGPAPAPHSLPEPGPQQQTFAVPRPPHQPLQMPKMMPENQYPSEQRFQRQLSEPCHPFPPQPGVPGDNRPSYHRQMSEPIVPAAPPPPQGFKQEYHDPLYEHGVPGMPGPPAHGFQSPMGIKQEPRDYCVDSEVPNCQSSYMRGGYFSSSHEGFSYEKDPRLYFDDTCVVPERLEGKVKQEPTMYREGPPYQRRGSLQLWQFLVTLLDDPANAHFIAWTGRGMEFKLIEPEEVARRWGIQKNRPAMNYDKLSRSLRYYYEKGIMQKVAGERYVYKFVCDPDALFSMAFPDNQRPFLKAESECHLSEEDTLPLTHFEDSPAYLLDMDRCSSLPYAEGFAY
ELF4, sequence (Q99607 whole entry): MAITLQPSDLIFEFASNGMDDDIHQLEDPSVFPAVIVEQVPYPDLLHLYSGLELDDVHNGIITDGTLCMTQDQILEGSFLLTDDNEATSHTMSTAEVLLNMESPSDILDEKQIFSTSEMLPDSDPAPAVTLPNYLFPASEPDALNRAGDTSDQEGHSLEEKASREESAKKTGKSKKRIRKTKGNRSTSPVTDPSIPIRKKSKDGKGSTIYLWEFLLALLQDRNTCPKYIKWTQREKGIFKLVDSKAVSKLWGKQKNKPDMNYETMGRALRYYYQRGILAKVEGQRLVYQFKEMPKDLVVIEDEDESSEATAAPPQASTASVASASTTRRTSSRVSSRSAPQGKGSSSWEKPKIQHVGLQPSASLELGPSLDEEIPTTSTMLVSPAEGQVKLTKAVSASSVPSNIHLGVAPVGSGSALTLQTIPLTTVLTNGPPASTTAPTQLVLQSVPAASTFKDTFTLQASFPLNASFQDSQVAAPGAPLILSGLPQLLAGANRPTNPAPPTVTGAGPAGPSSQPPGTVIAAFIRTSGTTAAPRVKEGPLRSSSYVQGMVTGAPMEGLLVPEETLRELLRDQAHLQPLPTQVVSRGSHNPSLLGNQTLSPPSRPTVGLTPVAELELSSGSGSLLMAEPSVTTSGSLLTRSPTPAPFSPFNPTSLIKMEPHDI
ETV6, sequence (P41212 whole entry): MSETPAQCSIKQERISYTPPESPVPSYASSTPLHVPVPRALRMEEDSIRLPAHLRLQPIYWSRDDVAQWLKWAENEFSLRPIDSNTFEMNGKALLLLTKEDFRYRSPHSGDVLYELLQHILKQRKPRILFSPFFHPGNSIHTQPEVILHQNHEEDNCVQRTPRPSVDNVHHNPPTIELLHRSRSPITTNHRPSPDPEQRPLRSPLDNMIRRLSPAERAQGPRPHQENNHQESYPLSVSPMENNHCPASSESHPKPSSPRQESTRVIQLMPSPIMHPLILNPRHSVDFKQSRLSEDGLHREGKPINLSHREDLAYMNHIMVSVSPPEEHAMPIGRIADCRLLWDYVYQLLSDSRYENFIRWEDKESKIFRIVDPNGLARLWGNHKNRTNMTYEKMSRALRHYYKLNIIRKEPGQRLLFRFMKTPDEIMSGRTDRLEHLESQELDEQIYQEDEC

Sequence: CGAAGC
- binding signal [1]: 1.23 fold enrichment (6-mer frequency, TF over GST control)
- binding signal [2]: 1.31 fold enrichment (6-mer frequency, TF over GST control)
- binding signal [3]: 1.64 fold enrichment (6-mer frequency, TF over GST control)
- binding signal [4]: 1.46 fold enrichment (6-mer frequency, TF over GST control)
- binding signal [5]: 1.44 fold enrichment (6-mer frequency, TF over GST control)
- binding signal [6]: 1.48 fold enrichment (6-mer frequency, TF over GST control)
- binding signal [7]: 1.3 fold enrichment (6-mer frequency, TF over GST control)
- binding signal [8]: 1.23 fold enrichment (6-mer frequency, TF over GST control)
- binding signal [9]: 1.19 fold enrichment (6-mer frequency, TF over GST control)
- binding signal [10]: 1.29 fold enrichment (6-mer frequency, TF over GST control)
- binding signal [11]: 1.38 fold enrichment (6-mer frequency, TF over GST control)
- binding signal [12]: 1.2 fold enrichment (6-mer frequency, TF over GST control)
- binding signal [13]: 1.33 fold enrichment (6-mer frequency, TF over GST control)
- binding signal [14]: 1.18 fold enrichment (6-mer frequency, TF over GST control)
- binding signal [15]: 1.44 fold enrichment (6-mer frequency, TF over GST control)
- binding signal [16]: 1.19 fold enrichment (6-mer frequency, TF over GST control)
- binding signal [17]: 1.34 fold enrichment (6-mer frequency, TF over GST control)
- binding signal [18]: 1.14 fold enrichment (6-mer frequency, TF over GST control)
